AI-2 QS modul = Vibrio harveyi AI-2 quorum sensing modulators, primary screen, JMH597 strain, luminescence/OD600 ratio. AID 2094, 2009. activity change, % at 7.5 µM. Vibrio harveyi JMH597 AI-2 luminescence/OD600 ratio, 9 h; stronger effect = lower value; strain lacks LuxN and CqsS sensors; 0 = neutral-control median. 0.4% of 300,000 active; in the data active = activity change below about -75%, passing the limit was not always enough; inconclusive = no clear call, values can overlap the other calls;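 note: luminescence divided by OD600 gain over 9 h not by final OD600 alone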
PvdQ acylase = P. aeruginosa PvdQ acylase inhibitors, primary screen, biochemical, fluorescence, plate reader and imaging, single point | purified PvdQ acylase | inhibition, % at 10 µM | 0.063% of 340,000 active; in the data active = inhibition above about 30%, passing the limit was not always enough; inconclusive = no clear call, values can overlap the other calls;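 note: 0% = vehicle neutral wells and 100% = reference inhibitor wells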
ERp5 inh = inhibitors of ERp5-driven insulin aggregation, primary screen, biochemical, turbidity, absorbance 650 nm, single point; 0.05% of 350,000 active; inhibition, % at 9.99 µM; 90 min; Protein disulfide-isomerase A6 (Homo sapiens), Q15084;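 active = mean replicate inhibition above about 25%, with every replicate also reaching it, limit read from the data, passing the limit was not always enough; inconclusive = only one of those two criteria met; inactive = neither criterion met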
Target sequence (Q15084 whole entry, looked up): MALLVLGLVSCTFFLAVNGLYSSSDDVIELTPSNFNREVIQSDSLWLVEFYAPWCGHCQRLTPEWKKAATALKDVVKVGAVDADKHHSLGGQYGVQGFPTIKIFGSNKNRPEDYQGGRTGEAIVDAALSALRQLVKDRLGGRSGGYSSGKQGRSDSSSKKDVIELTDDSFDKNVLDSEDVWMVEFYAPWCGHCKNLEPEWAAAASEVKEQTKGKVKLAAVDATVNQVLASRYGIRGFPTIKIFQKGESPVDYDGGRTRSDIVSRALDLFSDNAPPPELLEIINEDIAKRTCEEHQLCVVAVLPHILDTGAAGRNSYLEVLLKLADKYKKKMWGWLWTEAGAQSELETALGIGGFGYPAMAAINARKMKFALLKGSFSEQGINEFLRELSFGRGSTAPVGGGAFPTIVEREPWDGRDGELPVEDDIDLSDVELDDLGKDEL
Vif imaging = HIV Vif self-association inhibitors, primary screen, imaging, HEK293T, single point; HEK293T cells, Vif self-association by quenched fluorescence, 24 h; inhibition, % at 7.49 µM; 0.35% of 340,000 active; AID 602346, 2012; in the data active = inhibition above about 50%, passing the limit was not always enough; inconclusive = no clear call, values can overlap the other calls; inactive = below about 31%
PDI turbidity = inhibitors of human PDI, primary screen, biochemical, turbidity, single point, plate reader; AID 588391, 2011; inhibition, % at 10 µM; 0.052% of 350,000 active; PDI insulin aggregation turbidity, A650, 90 min; Protein disulfide-isomerase (Homo sapiens), P07237;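 active = mean inhibition across replicates of 30% or more, whatever share of single replicates reach that level; inconclusive = mean inhibition below 30% while every single replicate reaches 30%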
An asterisk follows results filed as active; ? = inconclusive; nt = no result shown; ! = not active in a repeat. The list is not random: actives were taken first. Their share in the collection is about 0.64%.

SMILES	AI-2 QS modul	PvdQ acylase	ERp5 inh	Vif imaging	PDI turbidity
CCOc1ccc(-c2cc(C(=O)NCCCn3ccnc3)c3ccccc3n2)cc1	11	-16	4	4	0
O=C(OCC(=O)c1c[nH]c2ccccc12)c1ccc([N+](=O)[O-])s1	-99*	1	-5	22	-4
CCCNC(=O)N1C[C@@H](C)[C@@H](OC)CN(C)C(=O)c2ccc(NC(C)=O)cc2OC[C@@H]1C	nt	nt	-3	nt	nt
CCOC(=O)Oc1ccc2c(=O)c(Oc3cc(C)cc(C)c3)coc2c1	-44	1	nt	6	9
CC(C)(C)c1n[nH]c(=S)n(/N=C/c2cccs2)c1=O	-77*	-13	14	1	2
COC(=O)c1ccc(COc2ncnc3c(Cl)cc(Cl)cc23)o1	-79*	-8	nt	-1	12
C[C@@H]1CN([C@H](C)CO)C(=O)Cc2cc(NC(=O)Nc3ccc4c(c3)OCO4)ccc2O[C@@H]1CN(C)S(=O)(=O)c1ccc(Cl)cc1	nt	nt	6	nt	nt
CN1C(=O)c2cc(NC(=O)C3CC3)ccc2OC[C@H]2O[C@@H](CC(=O)Nc3cccc(Cl)c3)CC[C@@H]21	nt	nt	-7	nt	nt
CCC(C)NS(=O)(=O)c1ccc(OC)c(Cl)c1Cl (stereo not given)	10	35*	nt	2	1
COc1cc(Cl)c(C)cc1NC(=O)CN1C(=O)C2CC=CCC2C1=O (stereo not given)	nt	9	2	59*	17
CC(=O)N1CCc2c(sc(NC(=O)c3ccc([N+](=O)[O-])o3)c2C#N)C1	5	16	4	-5	-5
O=C(CN1CCOCC1)NCC[C@H]1CC[C@H](NC(=O)c2ccc3c(c2)OCO3)[C@H](CO)O1	nt	nt	-2	nt	nt
O=[N+]([O-])c1ccc(N/N=C/c2cccc(O)c2)cc1	-86*	1	2	-17	-7
O=C(Oc1ccc2c(=O)c(Oc3ccc4ccccc4c3)coc2c1)c1ccco1	-82*	-3	nt	2	-3
Clc1ccc2scc(CN3CCCC3)c2c1	6	81*	2	4	1
O=c1[nH]c(=O)n([C@H]2C[C@H](O)[C@@H](CO)O2)cc1C(F)(F)F	-108*	9	8	-2	0
Cc1cc(S(=O)(=O)NCC2CC2)c(Cl)cc1Cl	8	107*	3	10	1
O=C(CCN1CCCCC1)N[C@@H]1CC[C@H](CCn2cc(-c3ccc(F)cc3)nn2)O[C@@H]1CO	nt	nt	0	nt	nt
CC(C)c1ccc(NS(=O)(=O)c2ccc3c(c2)oc(=O)n3C)cc1	-94*	-14	0	nt	6
CCc1ccc(N2CC(C(=O)NCCC3=CCCCC3)CC2=O)cc1 (stereo not given)	24	-19	-9	6	-2
N/C(Cc1ccc(Cl)cc1)=N\OC(=O)c1ccccc1	-90*	-13	11	2	-1
COC(=O)c1ccc(NC(=S)N2CCCC2)cc1	34	42*	-3	-1	3
COc1ccc(CNC(=S)Nc2cccc(C)c2)cc1	-51	-5	nt	7	0
O=C(C[C@H]1C=C[C@@H](NC(=O)C2CC2)[C@@H](CO)O1)NCc1ccccc1Cl	nt	nt	-1	nt	nt
COn1c(=O)c(-c2ccc(C)cc2)[n+]([O-])c2ccccc21	14	-4	0	5	2
SMILES	AI-2 QS modul	PvdQ acylase	ERp5 inh	Vif imaging	PDI turbidity
C/C=C(\C)C(=O)NCCN1C2=NC[C@@H](Cc3ccccc3)N2C[C@H]1Cc1ccc(O)cc1	26	-8	6	-2	6
COc1cc(C(=O)N=c2sccn2C)c([N+](=O)[O-])cc1OC	4	1	-8	-10	-10
O=C(C[C@@H]1C[C@H]2c3cc(NC(=O)C4CCC4)ccc3O[C@H]2[C@@H](CO)O1)NCC(F)(F)F	nt	nt	77*	nt	nt
O=C1C=CC2(C=C1)O[C@H](Cc1ccccc1)[C@@H](Cc1ccccc1)O2	nt	-12	3	-8	44*
COc1ccc(NC(=O)NCc2ccc(Cl)cc2)cc1	-16	-6	11	-4	-6
C[C@@H]1CN([C@@H](C)CO)C(=O)c2cc(NC(=O)Cc3ccccc3)ccc2O[C@H]1CN(C)S(=O)(=O)c1cn(C)cn1	nt	nt	7	nt	nt
COc1ccc2c3c(n(C)c2c1)[C@H](CO)N(C)CC31CCN(C(=O)Nc2c(C)noc2C)CC1	nt	nt	5	nt	nt
Cc1ccc(S(=O)(=O)N2C[C@@H]3N[C@H](C2)C3c2ccc(-c3ccncc3)cc2)cc1 (stereo not given in full)	nt	nt	2	nt	nt
O=C(Oc1ccc(-c2ccccc2)cc1)c1ccco1	nt	-9	7	-8	-1
C/C=C(\C)C(=O)NCCN1C2=NC[C@H](Cc3ccc(O)cc3)N2C[C@H]1Cc1ccc(O)cc1	23	-8	1	-5	45*
Cn1cc(CN2CCc3c([nH]c4ccccc34)C2C(C)(C)C)cn1 (stereo not given)	26	6	-1	86*	-7
N#Cc1nccnc1S(=O)(=O)c1cccs1	-132*	nt	6	nt	nt
C[C@@H]1CN([C@H](C)CO)C(=O)Cc2cc(NC(=O)NC3CCCCC3)ccc2O[C@@H]1CN(C)Cc1ccc(C(F)(F)F)cc1	nt	nt	-4	nt	nt
COc1ccc(CC(=O)NCc2nc(-c3ccccc3)no2)cc1	-77*	-5	1	10	4
CCc1cccc2cc3c(N)c(C(=O)Nc4ccc(S(=O)(=O)N5CCCC5)cc4)sc3nc12	30	-15	nt	68*	-15
O=C(CN(C(=O)c1ccccc1)C(=O)c1ccccc1)OCc1ccccc1	nt	-13	-10	77*	8
O=C(Nc1ccccc1)Nc1ncc([N+](=O)[O-])s1	-86*	0	1	-17	-3
Cc1nonc1C(=O)N/N=C/c1ccc(O)cc1O	-88*	0	-1	30	9
COc1cccc(C(=O)CC(C(=O)O)c2ccc(F)cc2)c1 (stereo not given)	57	-15	-2	18	8
C[C@H](CO)N1C[C@H](C)[C@H](CN(C)S(=O)(=O)c2ccccc2)OCCCC[C@H](C)Oc2ccc(NS(=O)(=O)c3cccs3)cc2C1=O	nt	nt	2	nt	nt
COc1ccc2c3c(n(C)c2c1)[C@@H](CO)N(C(=O)Nc1ccc(F)cc1)CC31CN(C(=O)NC2CCCC2)C1	nt	nt	0	nt	nt
COc1cccc(-n2nnnc2S(C)(=O)=O)c1	-87*	-10	nt	6	7
CCN(C[C@@H]1[C@@H](c2ccc(-c3ccccc3)cc2)[C@H](CO)N1C(C)=O)C(C)=O	nt	nt	-4	nt	nt
CC(C)n1c(CNC(=O)c2ccccc2F)nnc1SCC(=O)NC1CCCCC1	nt	1	7	53*	-4
Cn1nc(NC(=O)C2CCC2C(=O)O)c2c(F)cccc21 (stereo not given)	8	-21	nt	13	-2
C[C@@H]1CN([C@@H](C)CO)C(=O)c2cc(NC(=O)Nc3ccc(C(F)(F)F)cc3)ccc2O[C@@H]1CN(C)C	nt	nt	6	nt	nt
O=C(N/N=C/c1cc(Br)cs1)c1c[nH]c2ccccc12	-20	-2	2	3	4
Cc1cc2nc(Cl)c(Cl)nc2cc1C	-3	11	0	67*	6
